Records with an inconclusive call do not appear. The source made the active and inactive calls. The calls were made as follows, unless noted: active = hit-call score of the fitted dose curve at least 0.9, where 1 is the maximum; inconclusive = response in the unintended direction; inactive = score below 0.9.

As a reminder, the AC50 is the midpoint of the concentration-response curve, whichever way the signal moves.

Test [1] concerns the target human Retinoid X Receptor beta (RXRb), RXRB (gene 6257) (UniProt P28702). Kind of test: ATG_RXRb_TRANS: Attagene TRANS-FACTORIAL HepG2 Assay for human Retinoid X Receptor beta (RXRb) (AID 2283013). Put shortly: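 HepG2 cells transiently transfected with multiplexed reporter units driven by GAL4-UAS and exogenous chimeric NR-Gal4 proteins; treated 24 h. Reporter mRNA measured by RT-PCR, 6-FAM labelling and capillary electrophoresis; gain-of-signal fitted versus DMSO baseline.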

The target of test [2] is human Thyroid Receptor alpha (THRa1), THRA (gene 7067) (UniProt P10827). Briefly: ATG_THRa1_TRANS: Attagene TRANS-FACTORIAL HepG2 Assay for human Thyroid Receptor alpha (THRa1) (AID 2283014). The method, boiled down: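 Transcripts from GAL4-UAS-driven reporters, measured after 24 h compound exposure by RT-PCR plus capillary electrophoresis of 6-FAM-labeled fragments, were fitted for gain of signal relative to DMSO. Cells: transiently transfected HepG2 expressing NR-Gal4 chimeras.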
human Thyroid Receptor alpha (THRa1), THRA (gene 7067), sequence (P10827 whole entry, looked up, the tested form may be a part): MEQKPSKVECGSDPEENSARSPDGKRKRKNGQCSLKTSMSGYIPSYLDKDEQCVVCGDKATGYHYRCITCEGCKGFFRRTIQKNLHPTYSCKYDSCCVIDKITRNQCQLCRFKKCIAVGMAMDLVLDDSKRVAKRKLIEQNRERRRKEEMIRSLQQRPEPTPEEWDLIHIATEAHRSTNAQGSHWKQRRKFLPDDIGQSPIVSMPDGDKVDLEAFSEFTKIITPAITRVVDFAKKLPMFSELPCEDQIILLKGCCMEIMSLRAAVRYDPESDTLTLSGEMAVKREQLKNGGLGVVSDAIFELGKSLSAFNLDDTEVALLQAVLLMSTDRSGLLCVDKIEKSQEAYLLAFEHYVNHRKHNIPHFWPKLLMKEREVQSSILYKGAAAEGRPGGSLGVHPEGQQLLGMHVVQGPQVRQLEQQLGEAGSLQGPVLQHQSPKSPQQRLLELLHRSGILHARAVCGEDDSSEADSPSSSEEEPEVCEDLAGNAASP

Test [3] has as its target human Vitamin D Receptor (VDR), VDR (gene 7421) (UniProt P11473). Kind of test: ATG_VDR_TRANS: Attagene TRANS-FACTORIAL HepG2 Assay for human Vitamin D Receptor (VDR) (AID 2283022). The method, boiled down: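 Transactivation by an exogenous VDR-Gal4 chimera in transiently transfected HepG2 cells was measured as reporter transcript level 24 hours after chemical treatment. RT-PCR products were analysed by capillary electrophoresis and fitted in the positive direction relative to DMSO.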

Read-out in test [4]: E-selectin (Homo sapiens) (UniProt P16581)
Kind of test: BSK_3C_Eselectin: BioMAP Diversity Plus: 3C Assay for Eselectin Biomarker Activity (AID 2283015; active = hit-call score of the fitted dose curve at least 0.9, where 1 is the maximum; inactive = score below 0.9;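 also: cell surface E-selectin protein quantified by ELISA 24 h after dosing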). The following applies: primary human endothelial cells (HUVEC); actives raise or lower the signal. Put shortly: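 E-selectin ELISA readout, fitted bidirectionally relative to DMSO, taken 24 h post-dosing in HUVEC cultures of the 3C system. Overt cytotoxicity tracked with sulforhodamine B staining of parallel wells.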

Read-out in test [5]: Interleukin-1 alpha (IL1a), IL1A (gene 3552)
Kind of test: BSK_BE3C_IL1a: BioMAP Diversity Plus: BE3C Assay for Interleukin-1 alpha (IL1a) Biomarker Activity (AID 2283016; active = hit-call score of the fitted dose curve at least 0.9, where 1 is the maximum; inactive = score below 0.9). The note with it: primary human bronchial epithelial cells; actives raise or lower the signal. Put shortly:
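Human primary bronchial epithelial cells (BE3C system) were dosed with compound and IL-1a measured by ELISA 24 h later. Activity was fitted bidirectionally against DMSO baseline; cytotoxicity was tracked in parallel cultures by SRB total-protein staining.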

Read-out in test [6]: Monocyte Chemoattractant Protein-1 (MCP1), CCL2 (gene 6347)
Kind of test: BSK_3C_MCP1: BioMAP Diversity Plus: 3C Assay for Monocyte Chemoattractant Protein-1 (MCP1) Biomarker Activity (AID 2283017; active = hit-call score of the fitted dose curve at least 0.9, where 1 is the maximum; inactive = score below 0.9). The note with it: primary human endothelial cells (HUVEC); actives raise or lower the signal. The method, boiled down: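 MCP-1 was measured by ELISA 24 h after dosing in primary HUVEC 3C cultures and fitted in both directions relative to DMSO; cytotoxicity was checked by SRB total-protein staining in parallel wells.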

Read-out in test [7]: Monocyte Chemoattractant Protein-1 (MCP1), CCL2 (gene 6347)
Briefly: BSK_4H_MCP1: BioMAP Diversity Plus: 4H Assay for Monocyte Chemoattractant Protein-1 (MCP1) Biomarker Activity (AID 2283018; active = hit-call score of the fitted dose curve at least 0.9, where 1 is the maximum; inactive = score below 0.9). The note with it: primary human endothelial cells (HUVEC); actives raise or lower the signal. The method, boiled down:
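Human umbilical vein endothelial cells (4H system) dosed with chemical; MCP-1 measured by ELISA 24 h after dosing. Bidirectional curve fitting against DMSO negative control as baseline; parallel SRB total-protein staining tracks overt cytotoxicity.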

Read-out in test [8]: Human Leukocyte Antigen - DR isotype (HLADR), HLA-DRA (gene 3122)
Kind of test: BSK_3C_HLADR: BioMAP Diversity Plus: 3C Assay for Human Leukocyte Antigen - DR isotype (HLADR) Biomarker Activity (AID 2283019; active = hit-call score of the fitted dose curve at least 0.9, where 1 is the maximum; inactive = score below 0.9;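 also: ELISA of cell-surface HLA-DR on HUVEC 24 h after dosing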). The following applies: primary human endothelial cells (HUVEC); actives raise or lower the signal. The method, boiled down:
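Bidirectional fitting against DMSO was applied to the HLA-DR ELISA signal from human umbilical vein endothelial cells, 24 h post-dose. Cytotoxicity came from parallel SRB total-protein staining; 3C proliferation was counted by SRB at 48 h.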

Read-out in test [9]: Interleukin-8 (IL8), CXCL8 (gene 3576)
Briefly: BSK_3C_IL8: BioMAP Diversity Plus: 3C Assay for Interleukin-8 (IL8) Biomarker Activity (AID 2283020; active = hit-call score of the fitted dose curve at least 0.9, where 1 is the maximum; inactive = score below 0.9). The note with it: primary human endothelial cells (HUVEC); actives raise or lower the signal. The method, boiled down: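 Primary human umbilical vein endothelial cells (3C system) were exposed to test chemical for 24 h, then IL-8 was quantified by ELISA. Responses were fitted bidirectionally against DMSO vehicle as baseline.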

Read-out in test [10]: Monokine induced gamma interferon (MIG), CXCL9 (gene 4283)
Kind of test: BSK_3C_MIG: BioMAP Diversity Plus: 3C Assay for Monokine induced gamma interferon (MIG) Biomarker Activity (AID 2283021; active = hit-call score of the fitted dose curve at least 0.9, where 1 is the maximum; inactive = score below 0.9). The note with it: primary human endothelial cells (HUVEC); actives raise or lower the signal. The method, boiled down:
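Primary human umbilical vein endothelial cells in the 3C system were exposed to chemical for 24 h, after which MIG was quantified by ELISA. Activity was fitted bidirectionally against DMSO as negative control and baseline.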

Test [11] in a line: BSK_3C_SRB: Viability Assessment in the BioMAP Diversity Plus: 3C Assay (AID 2283023; active = hit-call score of the fitted dose curve at least 0.9, where 1 is the maximum; inactive = score below 0.9;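 also: fitted both ways against DMSO so a hit may be signal rise or drop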). The note with it: primary human endothelial cells (HUVEC). The method, boiled down: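 Cytotoxicity readout in parallel HUVEC 3C cultures: after 24 h compound exposure, cells fixed with 10% TCA, stained with 0.1% SRB and read at 560 nm. Gain or loss relative to DMSO fitted.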
Read-out in test [12]: Matrix Metallopeptidase 1 (MMP1), MMP1 (gene 4312)
Kind of test: BSK_BE3C_MMP1: BioMAP Diversity Plus: BE3C Assay for Matrix Metallopeptidase 1 (MMP1) Biomarker Activity (AID 2283024; active = hit-call score of the fitted dose curve at least 0.9, where 1 is the maximum; inactive = score below 0.9). The following applies: primary human bronchial epithelial cells; actives raise or lower the signal. The method, boiled down: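 Primary human bronchial epithelial cells were dosed with test chemicals, and MMP1 levels were measured by ELISA 24 h later. Data were fitted bidirectionally against DMSO as the negative control and activity baseline.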

The nature of test [13]: BSK_3C_Vis: BioMAP Diversity Plus: 3C Assay for Morphology Visualization (AID 2283025; active = hit-call score of the fitted dose curve at least 0.9, where 1 is the maximum; inactive = score below 0.9;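 also: fitted both ways so gain or loss versus DMSO counts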). The note with it: primary human endothelial cells (HUVEC). Put shortly: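 Human umbilical vein endothelial cells in the 3C system were imaged by light microscopy 24 h after chemical dosing to record cell morphology. Activity was fitted bidirectionally against DMSO as negative control and baseline; the endpoint serves as a background control.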

Read-out in test [14]: Pselectin, SELP (gene 6403)
Briefly: BSK_4H_Pselectin: BioMAP Diversity Plus: 4H Assay for Pselectin Biomarker Activity (AID 2283026; active = hit-call score of the fitted dose curve at least 0.9, where 1 is the maximum; inactive = score below 0.9). The note with it: primary human endothelial cells (HUVEC); actives raise or lower the signal. The method, boiled down: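 Primary human umbilical vein endothelial cells were exposed to test chemical for 24 h, then cell-surface P-selectin was quantified by ELISA. Activity was fitted bidirectionally against DMSO as negative control and baseline.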

The nature of test [15]: BSK_4H_SRB: Viability Assessment in the BioMAP Diversity Plus: 4H Assay (AID 2283027; active = hit-call score of the fitted dose curve at least 0.9, where 1 is the maximum; inactive = score below 0.9;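 also: cells exposed to compound for 24 h before staining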). The note with it: primary human endothelial cells (HUVEC). The method, boiled down:
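Absorbance at 560 nm of SRB-stained total protein served as the viability read-out in confluent primary human umbilical vein endothelium 24 h after chemical treatment. Curves were fitted bidirectionally against DMSO as negative control.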

The nature of test [16]: BSK_BE3C_SRB: Viability Assessment in the BioMAP Diversity Plus: BE3C Assay (AID 2283028; active = hit-call score of the fitted dose curve at least 0.9, where 1 is the maximum; inactive = score below 0.9). The note with it: primary human bronchial epithelial cells. The method, boiled down:
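Cytotoxicity read-out: SRB (0.1%) staining of TCA-fixed (10%) human lung bronchial epithelial cells, absorbance 560 nm, 24 h post-dosing. Curves fitted both directions relative to DMSO.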

Read-out in test [17]: Thrombomodulin, THBD (gene 7056)
Briefly: BSK_3C_Thrombomodulin: BioMAP Diversity Plus: 3C Assay for Thrombomodulin Biomarker Activity (AID 2283029; active = hit-call score of the fitted dose curve at least 0.9, where 1 is the maximum; inactive = score below 0.9). The note with it: primary human endothelial cells (HUVEC); actives raise or lower the signal. The method, boiled down: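 Primary human umbilical vein endothelial cells (3C system) were exposed to chemical for 24 h, then thrombomodulin levels were measured by ELISA. Activity was fitted bidirectionally against the DMSO negative control as baseline.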

Read-out in test [18]: Urokinase-type plasminogen activator receptor (uPAR), PLAUR (gene 5329)
Kind of test: BSK_4H_uPAR: BioMAP Diversity Plus: 4H Assay for Urokinase-type plasminogen activator receptor (uPAR) Biomarker Activity (AID 2283030; active = hit-call score of the fitted dose curve at least 0.9, where 1 is the maximum; inactive = score below 0.9). The note with it: primary human endothelial cells (HUVEC); actives raise or lower the signal. Put shortly:
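uPAR level read by ELISA on HUVEC cultures (BioMAP 4H) 24 h post-dosing, analyzed for gain or loss relative to DMSO. Parallel SRB staining assessed overt cytotoxicity.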

Read-out in test [19]: Vascular endothelial growth factor receptor 2 (Homo sapiens) (UniProt P35968)
Briefly: BSK_4H_VEGFRII: BioMAP Diversity Plus: 4H Assay for Vascular endothelial growth factor receptor 2 (VEGFR2) Biomarker Activity (AID 2283031; active = hit-call score of the fitted dose curve at least 0.9, where 1 is the maximum; inactive = score below 0.9). The note with it: primary human endothelial cells (HUVEC); actives raise or lower the signal. The method, boiled down: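 Measured by ELISA after 24 h of compound treatment: VEGFR2 on primary human umbilical vein endothelial cells, fitted in both directions relative to DMSO. Parallel cultures received SRB staining (560 nm) for overt cytotoxicity.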

Read-out in test [20]: Human Leukocyte Antigen - DR isotype (HLADR), HLA-DRA (gene 3122)
Kind of test: BSK_BE3C_HLADR: BioMAP Diversity Plus: BE3C Assay for Human Leukocyte Antigen - DR isotype (HLADR) Biomarker Activity (AID 2283032; active = hit-call score of the fitted dose curve at least 0.9, where 1 is the maximum; inactive = score below 0.9). The note with it: primary human bronchial epithelial cells; actives raise or lower the signal. Put shortly:
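Human primary bronchial epithelial cells in the BE3C system were exposed to chemicals for 24 h, after which HLA-DR levels were quantified by ELISA. Activity was fitted bidirectionally, gain or loss of signal, against DMSO as negative control and baseline.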

human Retinoid X Receptor beta (RXRb), RXRB (gene 6257), sequence (P28702 whole entry, looked up, the tested form may be a part): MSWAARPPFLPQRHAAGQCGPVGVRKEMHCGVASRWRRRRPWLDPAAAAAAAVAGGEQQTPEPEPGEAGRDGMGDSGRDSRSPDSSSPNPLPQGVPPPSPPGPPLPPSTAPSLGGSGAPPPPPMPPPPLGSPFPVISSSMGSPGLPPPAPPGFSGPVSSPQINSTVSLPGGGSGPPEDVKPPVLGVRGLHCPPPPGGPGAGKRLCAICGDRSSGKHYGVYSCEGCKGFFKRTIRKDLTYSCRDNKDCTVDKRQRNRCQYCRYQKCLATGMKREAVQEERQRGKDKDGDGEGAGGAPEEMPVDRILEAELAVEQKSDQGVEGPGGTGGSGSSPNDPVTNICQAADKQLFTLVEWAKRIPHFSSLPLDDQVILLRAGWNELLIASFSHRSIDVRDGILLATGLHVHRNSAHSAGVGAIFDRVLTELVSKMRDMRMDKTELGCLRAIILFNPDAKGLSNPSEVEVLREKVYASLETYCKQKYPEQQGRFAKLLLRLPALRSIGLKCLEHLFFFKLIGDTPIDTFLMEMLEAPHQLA
human Vitamin D Receptor (VDR), VDR (gene 7421), sequence (P11473 whole entry, looked up, the tested form may be a part): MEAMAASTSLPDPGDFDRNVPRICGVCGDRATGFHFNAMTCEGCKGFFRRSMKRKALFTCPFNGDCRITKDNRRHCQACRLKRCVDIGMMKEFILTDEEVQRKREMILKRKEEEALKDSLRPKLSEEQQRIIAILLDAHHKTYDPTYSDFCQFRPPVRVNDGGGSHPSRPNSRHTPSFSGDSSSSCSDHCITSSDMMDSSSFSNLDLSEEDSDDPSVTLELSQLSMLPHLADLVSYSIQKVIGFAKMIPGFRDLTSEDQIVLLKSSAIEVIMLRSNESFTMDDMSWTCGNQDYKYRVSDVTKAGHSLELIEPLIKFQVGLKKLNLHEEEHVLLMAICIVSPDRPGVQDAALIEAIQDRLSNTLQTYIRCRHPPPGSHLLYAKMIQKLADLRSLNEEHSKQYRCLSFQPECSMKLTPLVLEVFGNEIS
E-selectin (Homo sapiens), sequence (P16581 whole entry, looked up): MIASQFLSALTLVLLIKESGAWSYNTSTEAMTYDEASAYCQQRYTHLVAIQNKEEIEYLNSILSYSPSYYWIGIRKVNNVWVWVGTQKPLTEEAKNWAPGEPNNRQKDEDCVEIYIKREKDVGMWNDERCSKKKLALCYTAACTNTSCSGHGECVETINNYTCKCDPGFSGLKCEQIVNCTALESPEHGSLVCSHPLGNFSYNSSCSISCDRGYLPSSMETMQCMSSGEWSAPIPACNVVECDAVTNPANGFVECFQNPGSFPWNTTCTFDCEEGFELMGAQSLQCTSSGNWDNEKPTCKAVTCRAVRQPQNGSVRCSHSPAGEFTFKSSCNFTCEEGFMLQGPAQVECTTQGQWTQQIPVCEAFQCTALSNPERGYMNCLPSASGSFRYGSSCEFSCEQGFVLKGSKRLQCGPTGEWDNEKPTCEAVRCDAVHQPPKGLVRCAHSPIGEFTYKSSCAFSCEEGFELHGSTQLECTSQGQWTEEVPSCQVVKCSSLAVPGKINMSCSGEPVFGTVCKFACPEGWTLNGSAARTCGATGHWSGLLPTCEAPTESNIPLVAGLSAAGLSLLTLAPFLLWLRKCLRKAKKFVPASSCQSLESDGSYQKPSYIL

Take `O=c1[nH]nc(-c2ccc([N+](=O)[O-])o2)o1`: the outcome in [1] and in test [2] was inactive.

As to `CCOCC(=O)O`, the result in test [1] and in test [2] was inactive.

For `OCCCS`, the compound was classed as inactive in test [1].

Consider `CC(C)(C)C(=O)CCc1ccc(Cl)cc1`, for which the result in [1] and in test [2] was inactive.

`O=C1C=CC(=O)O1`: the compound was called inactive in test [1] and in [2].

For `Cc1ccc(C2OC[C@@H]3OC(c4ccc(C)cc4)O[C@H]([C@H](O)CO)[C@@H]3O2)cc1` (stereo not given in full), the result in test [1] and in test [2] was inactive.

In the case of `CCCCC(CC)COC(=O)c1ccccc1` (stereo not given), the AC50 in test [1] was 60.9 µM (active). The compound was called inactive in [2].

With `O=c1cc(-c2ccccc2)oc2ccccc12`, the outcome in test [1] and in test [2] was inactive.

Take `CC(=O)OC1C2(C)CCC(C2)C1(C)C` (stereo not given): the call in [1] and in [2] was inactive.

Consider `C[Si](C)O[Si](C)(C)O[Si](C)(C)O[Si](C)C`, for which the call in test [1] and in test [2] was inactive.

Regarding `O=S(=O)(O)c1ccc2cc(O)c(S(=O)(=O)O)cc2c1`, in test [1], the outcome was inactive.

For the compound `CC(=O)c1ccc2c(c1)CCCC2`, the AC50 in test [1] is 42.9 µM (active). For the same compound, the outcome in test [2] and in [3] was inactive.

With `CCCCCCCCc1ccc(Nc2ccc(CCCCCCCC)cc2)cc1`, the outcome in test [1], in test [2], in test [4], in test [5], in test [6] and in test [7] was inactive. In addition, the result in test [8], in test [9], in test [10], in test [3], in test [11] and in test [12] was inactive. The outcome in test [13], in [14], in [15], in [16], in [17] and in test [18] was inactive. The outcome in test [19] and in test [20] was inactive.

Turning to `Cc1ccc(C(C)c2ccc(C)c(C)c2)cc1C`, the result in test [1] and in test [2] was inactive.

For the origin of these results see PubChem BioAssay (EPA / NIEHS).
